Source: PubChem BioAssay AID1159580 (chemical genetic matrix, 2015)
Hit rate of the full screen: of about 5,500 compounds, about 2,000 (36%) were called active. Inconclusive results (about 18%) are left out. This is one part of the list. Unmarked numbers belong to inactive results. Rule as the data show it: active = normalized growth mostly below about 0.91 (no sharp cut-off); inconclusive = no clear call, values can overlap the other calls; inactive = mostly above about 0.92.

Experiment: chemical genetic growth profiling, strain panel (AID 1159580);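 also: tested at 20 µM; growth read once vehicle control cultures reached saturation at 30 °C; 1 = growth at the plate median or of vehicle wells; lower values mean less growth of the strain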
Details: S. cerevisiae deletion strains, growth OD
[1] = locus YAR019C, strain CDC15, active compounds read low
[2] = locus YBL105C, strain PKC1, active compounds read low
[3] = locus YBR135W, strain CKS1, active compounds read low
[4] = locus YBR136W, strain MEC1, active compounds read low
[5] = locus YBR160W, strain CDC28, active compounds read low
[6] = locus YDL017W, strain CDC7, active compounds read low
[7] = locus YDL028C, strain MPS1, active compounds read low
[8] = locus YDL101C, strain DUN1, active compounds read low
[9] = locus YDL108W, strain KIN28, active compounds read low
[10] = locus YDL132W, strain cdc53, active compounds read low
[11] = locus YDL214C, strain PRR2, active compounds read low
[12] = locus YDR052C, strain DBF4, active compounds read low
[13] = locus YDR054C, strain cdc34, active compounds read low
[14] = locus YDR226W, strain ADK1, active compounds read low
[15] = locus YDR477W, strain SNF1, active compounds read low
[16] = locus YER123W, strain YCK3, active compounds read low
[17] = locus YER133W, strain GLC7, active compounds read low
[18] = locus YFL009W, strain cdc4, active compounds read low
[19] = locus YFL029C, strain CAK1, active compounds read low
[20] = locus YFR003C, strain YPI1, active compounds read low
[21] = locus YFR019W, strain FAB1, active compounds read low
[22] = locus YFR028C, strain CDC14, active compounds read low
[23] = locus YGR040W, strain KSS1, active compounds read low
[24] = locus YGR052W, strain FMP48, active compounds read low
[25] = locus YGR092W, strain DBF2, active compounds read low
[26] = locus YHR030C, strain SLT2, active compounds read low
[27] = locus YHR079C, strain IRE1, active compounds read low
[28] = locus YHR082C, strain KSP1, active compounds read low
[29] = locus YHR205W, strain SCH9, active compounds read low
[30] = locus YIL147C, strain SLN1, active compounds read low
[31] = locus YJL095W, strain BCK1, active compounds read low
[32] = locus YJL128C, strain PBS2, active compounds read low
[33] = locus YJL157C, strain FAR1, active compounds read low
[34] = locus YJR016C, strain ILV3, active compounds read low
[35] = locus YJR066W, strain TOR1 (second series), active compounds read low
[36] = locus YJR066W, strain TOR1, active compounds read low
[37] = locus YKL048C, strain ELM1, active compounds read low
[38] = locus YKL067W, strain YNK1, active compounds read low
[39] = locus YKL101W, strain HSL1, active compounds read low
[40] = locus YKL193C, strain SDS22, active compounds read low
[41] = locus YKL203C, strain TOR2, active compounds read low
[42] = locus YLR113W, strain HOG1, active compounds read low
[43] = locus YLR133W, strain CKI1, active compounds read low
[44] = locus YLR403W, strain SFP1, active compounds read low
[45] = locus YML070W, strain DAK1, active compounds read low
[46] = locus YMR001C, strain CDC5, active compounds read low
[47] = locus YMR205C, strain PFK2 (second series), active compounds read low
[48] = locus YMR277W, strain FCP1, active compounds read low
[49] = locus YNL006W, strain LST8, active compounds read low
[50] = locus YNL020C, strain ARK1, active compounds read low
[51] = locus YNL161W, strain CBK1, active compounds read low
[52] = locus YNL183C, strain NPR1, active compounds read low
[53] = locus YNL207W, strain RIO2, active compounds read low
[54] = locus YNL222W, strain SSU72, active compounds read low
[55] = locus YNL307C, strain MCK1 (second series), active compounds read low
[56] = locus YOL078W, strain AVO1, active compounds read low
[57] = locus YOL136C, strain PFK27, active compounds read low
[58] = locus YOR061W, strain CKA2, active compounds read low
[59] = locus YOR119C, strain RIO1, active compounds read low
[60] = locus YOR231W, strain MKK1, active compounds read low
[61] = locus YOR329C, strain SCD5, active compounds read low
[62] = locus YPL031C, strain PHO85, active compounds read low
[63] = locus YPL153C, strain RAD53, active compounds read low
[64] = locus YPL204W, strain HRR25, active compounds read low
[65] = locus YPL209C, strain IPL1, active compounds read low
[66] = locus YPL256C, strain CLN2, active compounds read low
[67] = locus YPR025C, strain CCL1, active compounds read low
[68] = locus YPR106W, strain ISR1, active compounds read low
[69] = locus YPR111W, strain DBF20, active compounds read low
[70] = strain NNK1, active compounds read low
[71] = strain TSCII, active compounds read low

SMILES: Cc1cc(C(=O)O/N=C(/N)c2ccc([N+](=O)[O-])o2)no1
- normalized growth [1]: 0.961
- normalized growth [2]: 0.968
- normalized growth [3]: 0.963
- normalized growth [4]: 0.962
- normalized growth [5]: 0.951
- normalized growth [6]: 0.963
- normalized growth [7]: 0.931
- normalized growth [8]: 0.964
- normalized growth [9]: 0.949
- normalized growth [10]: 0.968
- normalized growth [11]: 0.887
- normalized growth [12]: 0.919
- normalized growth [13]: 0.991
- normalized growth [14]: 0.927
- normalized growth [15]: 0.918
- normalized growth [16]: 0.87
- normalized growth [17]: 0.963
- normalized growth [18]: 0.97
- normalized growth [19]: 0.965
- normalized growth [20]: 0.955
- normalized growth [21]: 0.877
- normalized growth [22]: 0.938
- normalized growth [23]: 0.848
- normalized growth [24]: 0.869
- normalized growth [25]: 0.178 (active)
- normalized growth [26]: 0.218 (active)
- normalized growth [27]: 0.832
- normalized growth [28]: 0.892
- normalized growth [29]: 0.745
- normalized growth [30]: 0.946
- normalized growth [31]: 0.796
- normalized growth [32]: 0.895
- normalized growth [33]: 0.914
- normalized growth [34]: 0.953
- normalized growth [35]: 0.822
- normalized growth [36]: 0.809
- normalized growth [37]: 0.831
- normalized growth [38]: 0.868
- normalized growth [39]: 0.83
- normalized growth [40]: 0.962
- normalized growth [41]: 0.99
- normalized growth [42]: 0.757 (active)
- normalized growth [43]: 0.894
- normalized growth [44]: 0.927
- normalized growth [45]: 0.846
- normalized growth [46]: 0.963
- normalized growth [47]: 0.938
- normalized growth [48]: 0.941
- normalized growth [49]: 0.979
- normalized growth [50]: 0.885
- normalized growth [51]: 0.967
- normalized growth [52]: 0.898
- normalized growth [53]: 0.948
- normalized growth [54]: 0.957
- normalized growth [55]: 0.825
- normalized growth [56]: 0.952
- normalized growth [57]: 0.873
- normalized growth [58]: 0.866
- normalized growth [59]: 0.888
- normalized growth [60]: 0.567 (active)
- normalized growth [61]: 0.965
- normalized growth [62]: 0.92
- normalized growth [63]: 0.949
- normalized growth [64]: 0.946
- normalized growth [65]: 0.964
- normalized growth [66]: 0.741 (active)
- normalized growth [67]: 0.97
- normalized growth [68]: 0.936
- normalized growth [69]: 0.896
- normalized growth [70]: 0.94
- normalized growth [71]: 0.965

SMILES: Cc1cc(C(=O)O/N=C(/N)c2ccc(C(C)(C)C)cc2)no1
- normalized growth [1]: 0.972
- normalized growth [2]: 0.979
- normalized growth [3]: 0.975
- normalized growth [4]: 0.985
- normalized growth [5]: 0.979
- normalized growth [6]: 0.993
- normalized growth [7]: 0.971
- normalized growth [8]: 0.993
- normalized growth [9]: 0.976
- normalized growth [10]: 0.975
- normalized growth [11]: 0.909
- normalized growth [12]: 0.986
- normalized growth [13]: 0.963
- normalized growth [14]: 0.983
- normalized growth [15]: 0.911
- normalized growth [16]: 0.901
- normalized growth [17]: 0.882
- normalized growth [18]: 0.952
- normalized growth [19]: 0.969
- normalized growth [20]: 0.986
- normalized growth [21]: 0.922
- normalized growth [22]: 0.98
- normalized growth [23]: 0.956
- normalized growth [24]: 0.958
- normalized growth [25]: 0.906
- normalized growth [26]: 0.77 (active)
- normalized growth [27]: 0.789
- normalized growth [28]: 0.939
- normalized growth [29]: 0.822
- normalized growth [30]: 0.982
- normalized growth [31]: 0.772
- normalized growth [32]: 0.938
- normalized growth [33]: 0.923
- normalized growth [34]: 0.98
- normalized growth [35]: 0.738
- normalized growth [36]: 0.722
- normalized growth [37]: 1.05
- normalized growth [38]: 0.921
- normalized growth [39]: 1.01
- normalized growth [40]: 0.978
- normalized growth [41]: 0.88
- normalized growth [42]: 0.789 (active)
- normalized growth [43]: 0.943
- normalized growth [44]: 0.852
- normalized growth [45]: 0.915
- normalized growth [46]: 0.974
- normalized growth [47]: 0.916
- normalized growth [48]: 0.961
- normalized growth [49]: 0.972
- normalized growth [50]: 0.942
- normalized growth [51]: 0.983
- normalized growth [52]: 0.782
- normalized growth [53]: 0.979
- normalized growth [54]: 0.969
- normalized growth [55]: 0.939
- normalized growth [56]: 0.979
- normalized growth [57]: 0.959
- normalized growth [58]: 0.93
- normalized growth [59]: 0.911
- normalized growth [60]: 0.803
- normalized growth [61]: 0.987
- normalized growth [62]: 0.901
- normalized growth [63]: 0.893
- normalized growth [64]: 0.914
- normalized growth [65]: 0.974
- normalized growth [66]: 0.884
- normalized growth [67]: 0.973
- normalized growth [68]: 0.98
- normalized growth [69]: 0.964
- normalized growth [70]: 0.999
- normalized growth [71]: 0.966

SMILES: N/C(=N\OC(=O)c1ccno1)c1ccc(C(F)(F)F)cc1
- normalized growth (locus YAL013W, strain DEP1, active compounds read low): 0.951
- normalized growth (locus YBR229C, strain ROT2, active compounds read low): 0.992
- normalized growth (locus YCL061C, strain MRC1, active compounds read low): 0.974
- normalized growth [8]: 1.02
- normalized growth (locus YDR150W, strain NUM1, active compounds read low): 0.978
- normalized growth (locus YEL061C, strain CIN8, active compounds read low): 1
- normalized growth (locus YGR078C, strain PAC10, active compounds read low): 0.971
- normalized growth (locus YGR229C, strain SMI1, active compounds read low): 1.02
- normalized growth [26]: 0.888
- normalized growth (locus YHR087W, strain rtc3, active compounds read low): 0.966
- normalized growth (locus YJL187C, strain SWE1, active compounds read low): 0.993
- normalized growth (locus YJR043C, strain POL32, active compounds read low): 0.988
- normalized growth (locus YJR075W, strain HOC1, active compounds read low): 1.01
- normalized growth (locus YKL190W, strain CNB1, active compounds read low): 1.01
- normalized growth (locus YLR039C, strain RIC1, active compounds read low): 0.91
- normalized growth (locus YLR058C, strain SHM2 (second series), active compounds read low): 0.988
- normalized growth (locus YLR085C, strain ARP6, active compounds read low): 1.06
- normalized growth (locus YLR262C, strain YPT6, active compounds read low): 0.944
- normalized growth (locus YML094W, strain GIM5, active compounds read low): 0.95
- normalized growth (locus YMR219W, strain ESC1, active compounds read low): 0.996
- normalized growth (locus YMR263W, strain SAP30, active compounds read low): 0.98
- normalized growth (locus YMR307W, strain GAS1, active compounds read low): 1.17
- normalized growth (locus YNL153C, strain GIM3, active compounds read low): 0.973
- normalized growth (locus YNL298W, strain CLA4 (second series), active compounds read low): 0.949
- normalized growth (locus YNL322C, strain KRE1, active compounds read low): 0.987
- normalized growth (locus YNR030W, strain Alg12, active compounds read low): 0.939
- normalized growth (locus YOL006C, strain TOP1, active compounds read low): 0.939
- normalized growth (locus YPL055C, strain LGE1, active compounds read low): 0.839
- normalized growth (locus YPL241C, strain CIN2, active compounds read low): 1.03
- normalized growth (locus YPR135W, strain CTF4, active compounds read low): 0.82
